A short description of this assay: caspase-3/7 apoptosis induction in SNB-75, late-stage follow-up, mechanism study for HRAS target identification, cell-based, caspase 3/7 luminescence, several timepoints, dry powder (AID 720629). The settings on record: max activity: measured here: caspase 3/7, timepoint 1, at 0.0003 µM, stronger effect = higher value unless noted.

Structures are written as SMILES. Inconclusive results are not listed. The source made the active and inactive calls. No rule for the calls is given here.

Consider `CCC(=O)N(c1ccc(OC)c(Cl)c1)C(C(=O)NCCc1ccccc1)c1cccs1` (centres undefined), for which the max activity was -24.1% [measured here: caspase 3/7, timepoint 1, at 0.0001 µM, stronger effect = higher value] and the molecule was classed as inactive.

On to `C#CCCCC(=O)NCCOCCOCCOc1ccc(N(C(=O)CCl)C(C(=O)NCCc2ccccc2)c2cccs2)cc1Cl` (centres undefined), for which the max activity was -28.3% and the molecule was classed as inactive.

(Values after PubChem BioAssay AID720629 (Broad Institute, 2013).)
